{
  "source": "PubChem BioAssay (Tox21)",
  "note": "Records with an inconclusive call do not appear. Values without a mark were called inactive. Calls follow the shape of the full dose curve. % is scaled to controls: 0 for no effect and ±100 for the full control effect.",
  "data": [
    {"biological_target": "Beta-2 adrenergic receptor (Homo sapiens) (UniProt P07550)", "sequence (P07550 whole entry, looked up)": "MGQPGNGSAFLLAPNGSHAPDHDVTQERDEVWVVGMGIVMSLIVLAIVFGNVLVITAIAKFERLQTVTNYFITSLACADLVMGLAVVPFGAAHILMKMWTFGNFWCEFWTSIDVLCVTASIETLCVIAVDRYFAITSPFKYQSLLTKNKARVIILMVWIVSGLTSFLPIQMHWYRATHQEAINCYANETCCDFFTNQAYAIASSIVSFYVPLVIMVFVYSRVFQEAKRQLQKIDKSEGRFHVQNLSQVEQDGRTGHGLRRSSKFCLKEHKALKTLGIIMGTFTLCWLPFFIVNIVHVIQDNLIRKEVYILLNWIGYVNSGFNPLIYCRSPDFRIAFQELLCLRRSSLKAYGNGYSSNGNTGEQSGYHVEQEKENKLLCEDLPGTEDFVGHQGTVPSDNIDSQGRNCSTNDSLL", "experiment": "Adrenergic beta2 receptor (ADRB2) small molecule antagonists, cell-based qHTS assay (AID 1963592); also: nearly all actives have a fitted effect of over 50% in size", "settings": "CHO-ADRB2 cells, isoproterenol-stimulated cAMP HTRF ratio, 0.5 h; series mostly up to 92.4 µM; activity change, negative = inhibition: at the top concentration", "source_text": "U.S. Tox21 Program National Center for Advancing Translational Sciences [NCATS] Division of Preclinical Innovation [DPI] U.S. Environmental Protection Agency [EPA] National Institutes of Environmental Health Sciences [NIEHS] National Toxicology Program [NTP] U.S. Food and Drug Administration [FDA] Tox21 Assay Overview: Beta adrenergic receptors (Beta-ARs) belong to the G-protein coupled receptor (GPCR) superfamily, includes three subtypes - beta1, beta2, and beta3. Beta1-AR is the predominant receptor subtype expressed in the heart, and beta2-AR is expressed in the kidney, lung, blood vessel and in the heart, and beta3 is found in the adipocytes. Beta1 and 2 ARs couple to Gs protein and elevate cyclic adenosine mono phosphate (cAMP), which activates protein kinase A and leads to the downstream signaling responsible for the physiological actions. Beta-AR agonists or antagonists are the most prescribed therapeutic agents for heart failure and asthma, and these were one of the first target receptors for the rational drug design. Tox21 10K compound library was screened using the cAMP-Gs dynamic assay (Cisbio Bioassays, Shelton, CT) to identify agonists/antagonists of the Gs-coupled human adrenergic, beta2 receptor (ADRB2) in the CHO-ADRB2 cell line (Codex BioSolutions, Inc. Gaithersburg, MD), which stably over-expresses ADRB2. The principle of cAMP-Gs dynamic assay is based on HTRF technology, which facilitates the fluorescence resonance energy transfer (FRET) between donor Europium cryptate and acceptor d2-labeled cAMP. The cAMP generated within cells competes with the red acceptor, d2-labled cAMP, for binding to the monoclonal anti-cAMP-cryptate (Europium donor). An increase in intracellular cAMP leads to the disruption of FRET signal, and the signal is inversely proportional to the cAMP concentration. Propranolol HCl (Sigma-Aldrich, St. Louis, MO) was used as a positive control in the screening.\nTox21 Assay Protocol Summary: CHO-ADRB2 cells were dispensed at 1,000/well in 4uL assay medium into white/solid 1536-well plates (Greiner Bio-One North America Inc., Monroe, NC) using a Multidrop Combi dispenser (ThermoFisher Scientific, Waltham, MA). The assay plates were incubated at 37C and 5% CO2 for an overnight (18-20hr). Then positive control and test compounds dissolved in DMSO were transferred to the assay plates at 23nL using a Pintool station (Wako, San Diego, CA). Following the compound and positive control transfer, 1uL agonist-stimulation mix containing 1nM Isoproterenol HCl, 100uM IBMX and 25uM Ro-20-1724 was added to each well of the assay plates using BioRAPTR Flying Reagent Dispenser (FRD, Beckman Coulter, Brea, CA). The assay plates were incubated at room temperature for 0.5hr. Then 2.5ul each d2-labled cAMP and anti-cAMP-cryptate solutions were added separately to each well of the assay plates using an FRD and the assay plates were incubated at room temperature for 1hr. The fluorescence signal was measured at two different wavelengths (665nm and 615nm) using an Envision plate reader (Perkin Elmer, Shelton, CT). Data were expressed as the ratio of 665 nm/615 nm.", "values": [
      {"compound": "CC(=O)Nc1ccc(S(=O)(=O)Nc2ccc([N+](=O)[O-])cc2)cc1", "activity change, negative = inhibition": "-5.34% [at 42.5 µM]"},
      {"compound": "CCCC(C)CC", "note": "(stereo not given)", "activity change, negative = inhibition": "-14.9%"},
      {"compound": "O=C(CN1CCNCC1)NC1CCCCC1", "activity change, negative = inhibition": "-0.388% [at 42.5 µM]"},
      {"compound": "Oc1cccc(Nc2ccccc2)c1", "activity change, negative = inhibition": "-16.1%"},
      {"compound": "NC(=O)c1cc[n+](CC2=C(C(=O)[O-])N3C(=O)[C@@H](NC(=O)Cc4cccs4)[C@H]3SC2)cc1", "activity change, negative = inhibition": "-3.56% [at 42.5 µM]"},
      {"compound": "CCCCCCCC/C=C/CCCCCCCC1=NCCN1CCO", "activity change, negative = inhibition": "11.2%"},
      {"compound": "CN(C)CCOC(=O)C(c1ccccc1)C1(O)CCCC1", "note": "(stereo not given)", "activity change, negative = inhibition": "-4.64% [at 42.5 µM]"},
      {"compound": "CC(C)OC(=O)c1ccccc1C(=O)OC(C)C", "activity change, negative = inhibition": "-2.66%"},
      {"compound": "CC[C@H](C)C(=O)O[C@H]1C[C@H](O)C=C2C=C[C@H](C)[C@H](CC[C@@H](O)C[C@@H](O)CC(=O)O)[C@H]21", "activity change, negative = inhibition": "-2.33%"},
      {"compound": "CCC(=O)c1ccc2c(c1)N(CCCN(C)C)c1ccccc1S2", "activity change, negative = inhibition": "-20.3% [at 42.5 µM]"},
      {"compound": "C/C=C/C=N/NC(=O)c1ccncc1", "activity change, negative = inhibition": "0.456% [at 42.5 µM]"},
      {"compound": "NC(CCC(=O)O)C(=O)O", "note": "(stereo not given)", "activity change, negative = inhibition": "1.31%"},
      {"compound": "O=C(O)c1ccc2cc(C(=O)O)ccc2c1", "activity change, negative = inhibition": "-8.28%"},
      {"compound": "O=C1CCc2cc(OCCCCc3nnnn3C3CCCCC3)ccc2N1", "activity change, negative = inhibition": "4.78% [at 42.5 µM]"},
      {"compound": "CC(C)(C)c1cc(O)c(C(C)(C)C)cc1O", "activity change, negative = inhibition": "-14.2%"},
      {"compound": "CCOC(=O)C1=NN(c2ccccc2)C(=O)C1", "activity change, negative = inhibition": "-18.4%"},
      {"compound": "CC(C)OC(=O)OCOP(=O)(CO[C@H](C)Cn1cnc2c(N)ncnc21)OCOC(=O)OC(C)C", "activity change, negative = inhibition": "-0.198% [at 42.5 µM]"},
      {"compound": "O=C1CCCC(=O)O1", "activity change, negative = inhibition": "-4.19%"},
      {"compound": "C#Cc1cccc(Nc2ncnc3cc(OCCOC)c(OCCOC)cc23)c1", "activity change, negative = inhibition": "1.58% [at 42.5 µM]"},
      {"compound": "Cc1ccccc1Br", "activity change, negative = inhibition": "9.09%"},
      {"compound": "C[C@@H]1C[C@H]2[C@@H]3CCC4=CC(=O)C=C[C@]4(C)[C@@]3(Cl)[C@@H](O)C[C@]2(C)[C@@]1(OC(=O)c1ccco1)C(=O)CCl", "activity change, negative = inhibition": "-7.27% [at 42.5 µM]"},
      {"compound": "C=CCCC(=O)O", "activity change, negative = inhibition": "4.04%"},
      {"compound": "NC(=O)n1c(O)c(C(=O)c2cccs2)c2cc(Cl)ccc21", "activity change, negative = inhibition": "1.97% [at 42.5 µM]"},
      {"compound": "CC(C)COC(=O)c1ccc(O)cc1", "activity change, negative = inhibition": "-6.01%"},
      {"compound": "CC(=O)c1ccc([N+](=O)[O-])cc1", "activity change, negative = inhibition": "0.564%"},
      {"compound": "CC[N+](C)(CC)CC", "activity change, negative = inhibition": "4.97%"},
      {"compound": "CCCCCCCC/C=C\\CCCCCCCC(=O)OCC", "activity change, negative = inhibition": "-3.38%"},
      {"compound": "N/C(=N\\N=C\\c1ccc(Cl)cc1)N/N=C/c1ccc(Cl)cc1", "activity change, negative = inhibition": "6.41% [at 42.5 µM]"},
      {"compound": "Cc1c(C(=O)O)cccc1[N+](=O)[O-]", "activity change, negative = inhibition": "-7%"},
      {"compound": "CCC(C)O", "note": "(stereo not given)", "activity change, negative = inhibition": "-20.3%"},
      {"compound": "OC(CCN1CCCCC1)(c1ccccc1)C1CCCCC1", "note": "(stereo not given)", "activity change, negative = inhibition": "1.28% [at 42.5 µM]"},
      {"compound": "CC1=Nc2ccccc2C1(C)C", "activity change, negative = inhibition": "-0.908%"},
      {"compound": "CCOC(=O)OC(C)OC(=O)[C@@H]1N2C(=O)[C@@H](NC(=O)[C@H](N)c3ccccc3)[C@H]2SC1(C)C", "note": "(stereo not given in full)", "activity change, negative = inhibition": "0.667% [at 42.5 µM]"},
      {"compound": "O=C1c2cccc3c2[C@H](CCC3)CN1[C@@H]1CN2CCC1CC2", "activity change, negative = inhibition": "-0.175% [at 42.5 µM]"},
      {"compound": "C[N+](C)(C)CCOC(N)=O", "activity change, negative = inhibition": "2.44% [at 42.5 µM]"},
      {"compound": "COC(C)CCO", "note": "(stereo not given)", "activity change, negative = inhibition": "1.7%"},
      {"compound": "CCCC/C=C/C=C\\C=O", "activity change, negative = inhibition": "2.69%"},
      {"compound": "CC(C)CCCCCCCOC(=O)c1ccc(C(=O)OCCCCCCCC(C)C)c(C(=O)OCCCCCCCC(C)C)c1", "activity change, negative = inhibition": "4.92%"},
      {"compound": "O=C1Cc2ccccc2C1", "activity change, negative = inhibition": "-0.494%"},
      {"compound": "Nc1cccc([N+](=O)[O-])c1", "activity change, negative = inhibition": "0.925%"}
    ]}
  ]
}
